Experimental data: the supplement of paper PMC8699584
Where “and” joins values, the source holds several entries; their conditions need not be identical. Equal entries are not always repeated. Structures can show the parent of a compound that is named as a salt. ± gives the standard deviation of the averaged measurements.

Tests used:
Molm13 = test: cell viability relative to DMSO control (bortezomib = 0%); higher = less growth inhibition; details: 10 nM; 72 h
In short: (§1)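 Acute myeloid leukemia cells were plated at 1000 cells per well in 50 µL onto a 679-compound library of approved and investigational agents in 384-well plates and exposed to a single 10 nM dose for 72 h, in duplicate. Cell viability was measured by CellTiter-Glo luminescence on an EnVision reader. Readings were scaled to percentages by per-plate linear regression, with DMSO-treated cells set at 100% and positive-control-treated cells at 0%.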

Mv4-11 = test: as above; details: 10 nM; 72 h
In short: as §1

Compound	cell viability (Molm13)	cell viability (Mv4-11)
Cc1cccc(-c2[nH]c(C(C)(C)C)nc2-c2ccc3c(c2)OCO3)n1	118 ± 26%	107 ± 20%
C=CCc1ccc(O)c(-c2ccc(O)c(CC=C)c2)c1 [Honokiol]	105 ± 5.5%	112 ± 14%
O=C1Nc2cc(Br)ccc2/C1=C1/Nc2ccccc2/C1=N\O	109 ± 2.3%	91.4 ± 8.7%
COC(=O)c1ccc2c(c1)NC(=O)/C2=C(\Nc1ccc(N(C)C(=O)CN2CCN(C)CC2)cc1)c1ccccc1 [Nintedanib (BIBF 1120)]	83.62 ± 0.69%	113 ± 5.7%
CN1CCN(c2cccc(Nc3nc4c(-c5ccc(S(C)(=O)=O)cc5)cccn4n3)c2)CC1	118 ± 14%	101 ± 7.2%
COc1cc(N2CCC(N)CC2)ccc1Nc1ncc(Cl)c(-c2c[nH]c3ccccc23)n1	86 ± 2.5%	93.3 ± 5.9%
c1ccc(-c2[nH]ncc2-c2ccnc3ccccc23)nc1	102% and 105%	111% and 113%
C=CC(=O)Nc1cccc(C)c1Nc1ncc2cc(-c3c(Cl)c(OC)cc(OC)c3Cl)ccc2n1	112 ± 22%	112 ± 1.2%
O=C(Nc1cccnc1)c1cc(-c2ccnc(F)c2)ccc1OCc1ccccc1	101 ± 20%	105 ± 2.3%
O=C(O)c1ccc2nc(-c3ccccc3)c(-c3ccccc3)nc2c1	98.2 ± 15%	111.7 ± 0.8%
CC(C)NCC(O)c1ccc(O)c(O)c1 (stereo not given) [Isoprenaline hydrochloride]	114 ± 3.4%	101 ± 17%
CC(C)(C)c1ccc(S(=O)(=O)/C=C/C#N)cc1	108 ± 16%	98.9 ± 4.4%
CC1(C)C=Cc2c(ccc3c2OC[C@@H](c2ccc(O)cc2O)C3)O1 [Glabridin]	100 ± 12%	99 ± 1.6%
COc1cc2ncnc(Nc3ccc(O)c(Br)c3)c2cc1OC	95.4 ± 24%	112 ± 14%
N#C/C(=C\c1ccc(O)c(O)c1)C(=O)NCc1ccccc1	96.4 ± 11%	100.7 ± 0.73%
CC1(COc2ccc3c(c2)ncn3-c2ccc3cccc(N4CCC(N)CC4)c3n2)COC1 [Crenolanib]	14.9 ± 3.8%	18.2 ± 5.8%
C=C1C[C@@]2(O)O[C@@]3(C[C@H]2C(C)C)[C@@H](C)CC[C@@H]13 [Curcumol]	99 ± 9.7%	97.2 ± 4.6%
CNC(=O)c1cc(Oc2ccc(NC(=O)Nc3ccc(Cl)c(C(F)(F)F)c3)cc2)ccn1 [Sorafenib]	53.7 ± 6.9%	47.8 ± 9.4%

Compound	cell viability (Molm13)	cell viability (Mv4-11)
C[C@@H]1COCCN1c1cc(C2([S@](C)(=N)=O)CC2)nc(-c2cc[nH]c3nccc2-3)n1	114 ± 7.9%	115 ± 3.4%
Cc1cnc(Nc2ccc(OCCN3CCCC3)cc2)nc1Nc1cccc(S(=O)(=O)NC(C)(C)C)c1	86.3 ± 1.3%	92.97 ± 0.82%
COc1ccc(CCNCc2ccc(OCc3ccc(Cl)nc3)c(OC)c2)cc1OC [SBE 13 hydrochloride]	99.3 ± 18%	107 ± 3%
FC(F)(F)c1ccc(CNc2ccc(Cc3c[nH]c4ncccc34)cn2)cc1	76.9 ± 16%	110 ± 3.2%
CC1(C)CC(=O)C2=C(C1)NC(=S)NC2c1cccc(O)c1 (stereo not given) [Dimethylenastron]	91 ± 2.6%	109 ± 4.5%
Cc1cn(-c2cc(NC(=O)c3ccc(C)c(Nc4nccc(-c5cccnc5)n4)c3)cc(C(F)(F)F)c2)cn1 [Nilotinib (AMN-107)]	108 ± 9%	112 ± 16%
CN(c1ccccc1CNc1nc(Nc2ccc3c(c2)CC(=O)N3)ncc1C(F)(F)F)S(C)(=O)=O	112 ± 25%	96.4 ± 15%
Nc1ncnc2n[nH]c(Nc3ccc(F)cc3)c12	102 ± 11%	105 ± 3.4%
CCn1c(=O)c(-c2ccc(-c3cncs3)cc2Cl)cc2cnc(Nc3ccc(N4CCN(C)CC4)cc3)nc21	106 ± 6.4%	111 ± 10%
Cc1cncc2cccc(S(=O)(=O)N3CCCN(C(=O)CN)C[C@@H]3C)c12 [(S)-Glycyl-H-1152 (hydrochloride)]	110 ± 9.1%	97.4 ± 11%
CN1CCN(CCCNc2ncc(Cl)c(-c3cc4c(C(=O)NC5CC5)cccc4s3)n2)CC1	110 ± 3.6%	109 ± 13%
O=C(Nc1cccc(Nc2ncc(Br)c(NCCc3cnc[nH]3)n2)c1)N1CCCC1	73 ± 3.7%	81.16 ± 0.49%
COc1cc(OC)c(/C=C/S(=O)(=O)Cc2ccc(OC)c(NCC(=O)O)c2)c(OC)c1	99.3 ± 23%	124 ± 8.1%
CC(C)(C)n1nc(-c2cccc3ccccc23)c2c(N)ncnc21	95.9 ± 9.6%	110 ± 10%
Cc1c(NC(=O)c2ccc(C(C)(C)C)cc2)cccc1-c1cn(C)c(=O)c(Nc2ccc(C(=O)N3CCOCC3)cc2)n1	106 ± 13%	115 ± 8.8%
CCCC(CCC)C(=O)O [Valproic Acid (sodium salt)]	100 ± 10%	104 ± 10%
Nc1ncnc2c1c(I)cn2[C@@H]1O[C@H](CO)[C@@H](O)[C@H]1O [5-Iodotubercidin]	92.65 ± 0.91%	87.1 ± 4.9%
